Experimental findings from PubChem BioAssay (NCATS) are described below.

The structures appear in SMILES notation. Records with an inconclusive call do not appear. Calls of active or inactive are those of the source. Calls come from the whole dose curve.
% is set by controls: 0 for no effect and ±100 for the full control effect.

Sequence of Atrial natriuretic peptide receptor 1 (Homo sapiens) (P16066 whole entry, looked up, the tested form may be a part): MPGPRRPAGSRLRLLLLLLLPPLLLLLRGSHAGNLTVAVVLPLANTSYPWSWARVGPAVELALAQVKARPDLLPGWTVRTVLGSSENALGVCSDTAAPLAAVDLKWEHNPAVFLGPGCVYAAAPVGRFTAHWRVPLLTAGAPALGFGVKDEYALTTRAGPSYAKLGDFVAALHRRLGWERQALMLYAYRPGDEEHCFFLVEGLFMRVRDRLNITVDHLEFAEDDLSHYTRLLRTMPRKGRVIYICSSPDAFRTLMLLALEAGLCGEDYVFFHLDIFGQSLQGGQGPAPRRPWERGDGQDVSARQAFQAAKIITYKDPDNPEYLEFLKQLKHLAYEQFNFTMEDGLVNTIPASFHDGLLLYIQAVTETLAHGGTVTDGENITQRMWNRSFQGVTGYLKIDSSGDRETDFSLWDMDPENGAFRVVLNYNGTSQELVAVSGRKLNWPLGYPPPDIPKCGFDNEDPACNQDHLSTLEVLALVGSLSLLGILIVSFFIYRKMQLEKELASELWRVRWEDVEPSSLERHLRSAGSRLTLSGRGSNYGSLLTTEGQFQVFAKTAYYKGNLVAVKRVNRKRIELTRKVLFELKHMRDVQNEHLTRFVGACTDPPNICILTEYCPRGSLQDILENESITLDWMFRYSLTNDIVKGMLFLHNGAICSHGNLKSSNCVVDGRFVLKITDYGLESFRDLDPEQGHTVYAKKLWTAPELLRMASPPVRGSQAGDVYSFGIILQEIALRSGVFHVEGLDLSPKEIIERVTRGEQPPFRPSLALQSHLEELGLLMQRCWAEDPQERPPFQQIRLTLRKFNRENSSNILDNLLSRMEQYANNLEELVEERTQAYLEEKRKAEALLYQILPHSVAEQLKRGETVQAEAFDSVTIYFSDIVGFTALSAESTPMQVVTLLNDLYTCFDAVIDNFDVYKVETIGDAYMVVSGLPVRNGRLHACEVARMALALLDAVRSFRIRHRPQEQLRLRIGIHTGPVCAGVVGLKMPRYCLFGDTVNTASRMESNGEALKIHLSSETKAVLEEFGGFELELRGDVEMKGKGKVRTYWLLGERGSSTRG

The assay deals with Atrial natriuretic peptide receptor 1 (Homo sapiens) (UniProt P16066). As to the kind of experiment: Natriuretic polypeptide receptor (hNpr1) antagonism - Pilot screen (AID 1347049). The conditions noted are these: hNpr1 cells, antagonist mode cGMP read-out; series mostly up to 57.5 µM; activity change, negative = inhibition: at the top concentration. The protocol:
In order to identify small molecular compounds that inhibit the hNpr1 receptor we developed a high-throughput assay to measure inhibition of the guanylate cyclase activity of the receptor. cGMP production was measured using a circular permutated Firefly luciferase (FLuc) enzyme functionally linked to the cGMP binding domain of human phosphodiesterase 5 (GloSensor technology pGS-40F, (Fan, F. et al. 2008). The cGMP-sensor was expressed in human embryonic kidney 293 (HEK-293) cells and FLuc activity was measured after stimulation with hNrp agonist peptide. hNrp agonists activates the receptor's associated guanylyl cyclase (GC) domain producing cGMP which then binds to the GloSensor resulting in FLuc activation, the enzymatic activity of which can be measured as bioluminescence with addition of luciferin substrate.
F. Fan, B. F. Binkowski, B. L. Butler, P. F. Stecha, M. K. Lewis, K. V. Wood, Novel genetically encoded biosensors using firefly luciferase. ACS Chem Biol 3, 346-351 (2008).
This assay was initially piloted by testing with a small diversity library of compounds with known pharmacological activity.
PROTOCOL TABLES (as described by Inglese J, Shamu CE and Guy RK. 2007)
SEQUENCE No. (e.g., 1, 2, 3, etc.); […] (e.g., Cells, Incubation, Reagent, etc.); VALUE and DESCRIPTION.
1. Cells. Seed 1500 HEK293 cGMP-sensor cells expressing hNpr1 per well in 4uL into Greiner 1536-well white/solid bottom high base, tissue culture-treated plates.
2. Incubation. Incubate plated cells at 37C in 5% CO2, 95% RH overnight.
3. Reagent. Add 1uL per well GloSensor reagent from Promega (2% final concentration) or CO2 independent media vehicle control to respective columns of Greiner 1536-well plates.
4. Incubation. Incubate plated cells at room temperature for 2 h, protect from light.
5. Compounds. Library compounds and A-71915 control added at 23 nL per well, transferred by Pin Tool.
6. Incubation. Incubate plated cells for 30 min. at room temperature, protect from light.
7. Detector. GloSensor baseline pre-read luminescence measured using CCD-based camera (Viewlux).
8. Compound. Add 1uL of hNppA peptide to 0.1 nM final concentration to stimulate hNpr1 or CO2 independent media as vehicle control.
9. Incubation. Incubate treated cells at room temperature for 20 min., protect from light.
10. Detector. GloSensor post-hNppA luminescence measured using CCD-based camera (Viewlux).
NOTES (numbers refer to Sequence numbers above)
1. HEK293 cells expressing hNpr1 and GIP/pGS-40F grown to 85-95% confluence (48-72 h) in T175 culture flasks (CO2 independent media supplemented with 10% FBS, 1% Pen/Strep antibiotics and 1 ug/mL puromycin). Trypsinize and harvest cells from T175 culture flasks and filter through 40 um cell strainer. Cells counted with Invitrogen Countess (30,000,000 - 50,000,000 cells/flask). Cells diluted to a final concentration of 375 cells/uL in CO2 independent media and a Millipore multidrop used to dispense 1500 cells per well (4uL/well) into 9 x 1536-well Greiner White/Solid bottom, high base tissue-culture treated (TC) plates and one Aurora 1536-well Black/Clear bottom, low base, TC plate (for visual inspection of cell health throughout the duration of the assay).
2. Cells incubated overnight at ambient temperature, 24 h. at 37C in 95% RH incubator protected from light, covered with metal lid with gas-exchange holes.
3. Prepare GloSensor Reagent (Promega): Reconstitute GloSensor luciferase substrate by adding 8.2mL Hepes buffer to 250mg substrate, mix well, protect from light and stored at -80C. Prepare a fresh 12% GloSensor solution in CO2 independent supplemented plating media (see above). Mix well and store at ambient temperature, protected from light. 1uL 12% GloSensor Luciferase Reagent added (2% final concentration) to respective columns of 9 x 1536-well Greiner plate with BioRaptr, 1uL CO2 independent plating media added to respective columns as vehicle control with BioRaptr.
4. […]
In the case of `CN1C2CCC1CC(OC(=O)c1c[nH]c3ccccc13)C2` (stereo not drawn), the “activity change, negative = inhibition” value is 0.604% (inactive).

`COC(=O)[C@H]1[C@H]2C[C@H]3c4[nH]c5ccccc5c4CCN3C[C@H]2CC[C@@H]1O`: the “activity change, negative = inhibition” value is 0.0275% (inactive).

With `CCCn1c(=O)[nH]c(=O)c2[nH]cnc21`, the “activity change, negative = inhibition” value was 3.01% (inactive).

In the case of `C[C@@H]1C(=O)NC2=Nc3cccc(Cl)c3CN21`, the “activity change, negative = inhibition” value was 2.17% (inactive).

Regarding `CC(C)COC(=O)OCN1C(=O)CN(CCN2CC(=O)N(COC(=O)OCC(C)C)C(=O)C2)CC1=O`, the “activity change, negative = inhibition” value was 6.59% (inactive).

Turning to `CNCCC=C1c2ccccc2CCc2ccccc21`, the “activity change, negative = inhibition” value was -1.12% (inactive).

Take `CC1(C)CCC(NC(=O)[C@@H](N)CCC(=O)O)CC1`: the “activity change, negative = inhibition” value is 9.87% (inactive).

In the case of `N[C@@H](Cc1cnc[nH]1)C(=O)O`, the “activity change, negative = inhibition” value was 3.61% (inactive).

On to `N[C@H](CO)C(=O)O`, for which the “activity change, negative = inhibition” value was 7.65% (inactive).

With `O=C(O)c1cc2cc(Cc3cccnc3)ccc2o1`, the “activity change, negative = inhibition” value was 9.12% (inactive).

Take `CC(C)C[C@H]1C(=O)N2CCC[C@H]2[C@]2(O)O[C@](NC(=O)[C@@H]3C=C4c5cccc6[nH]c(Br)c(c56)C[C@H]4N(C)C3)(C(C)C)C(=O)N12`: the “activity change, negative = inhibition” value was 2.66% (inactive).

In the case of `COc1cc(NS(C)(=O)=O)ccc1Nc1c2ccccc2nc2ccccc12`, the “activity change, negative = inhibition” value was -1.63% (inactive).

Turning to `Nc1cc(Cl)c(NC2=NCCN2)c(Cl)c1`, the “activity change, negative = inhibition” value was 9.36% (inactive).

In the case of `COc1cc2c(cc1O)CC[C@@H]1[C@@H]2CC[C@]2(C)[C@@H](O)CC[C@@H]12`, the “activity change, negative = inhibition” value was -0.338% (inactive).

For `CCCC1O[C@@H]2C[C@H]3[C@@H]4CCC5=CC(=O)C=C[C@]5(C)[C@H]4[C@@H](O)C[C@]3(C)[C@]2(C(=O)CO)O1` (stereo partly drawn), the “activity change, negative = inhibition” value is -3.47% (inactive).

As for `O=C1CCC(c2ccc(-n3ccnc3)cc2)=NN1`, the “activity change, negative = inhibition” value was 4.1% (inactive).

For `CC[C@H](C)C(=O)O[C@H]1CCC=C2C=C[C@H](C)[C@H](CC[C@@H]3C[C@@H](O)CC(=O)O3)[C@H]21`, the “activity change, negative = inhibition” value is 1.77% (inactive).

Regarding `CCC(NC(C)C)C(O)c1ccc(O)c(O)c1` (stereo not drawn), the “activity change, negative = inhibition” value was 12.1% (inactive).

For `Oc1ccc(O)cc1`, the “activity change, negative = inhibition” value is -1.03% (inactive).

On to `CC(CCc1ccccc1)NCC(O)c1ccc(O)c(C(N)=O)c1` (stereo not drawn), for which the “activity change, negative = inhibition” value is -6.86% (inactive).

As for `C1CCc2nnnn2CC1`, the “activity change, negative = inhibition” value was 4.83% (inactive).

Turning to `C[C@]12CC[C@@H]3c4ccc(O)cc4CC[C@H]3[C@@H]1CC[C@@H]2O`, the “activity change, negative = inhibition” value was -7.6% (inactive).

`CC(=O)O[C@H]1C[C@@H]2CC[C@@H]3[C@H](CC[C@@]4(C)[C@H]3C[C@H]([N+]3(C)CCCCC3)[C@@H]4OC(C)=O)[C@@]2(C)C[C@@H]1[N+]1(C)CCCCC1`: the “activity change, negative = inhibition” value was 5.22% (inactive).
